# Reference: the supplement of paper PMC11417369
# The full ranking holds about 25,000 sequences; the median of “ln(normalized median fluorescence intensity)” is about 9.3, and the highest 2% start at about 10. The sample as a whole holds a higher share of the highest values than the screen did.
# Test system: PF3D7_0420300 AP2 domain 1 (GST-tagged)
# Assay: gcPBM binding intensity (ln(normalized median fluorescence intensity)); higher = stronger DNA binding
# Procedure, shortened: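 Binding of GST-tagged P. falciparum DNA-binding domains, expressed in E. coli and used at about 25 μg on average, was carried out for 1 h in 1× PBS containing 1% milk, 0.2 mg/ml BSA, 0.5% salmon testes DNA and 0.03% Triton X-100. The target was an Agilent 4 × 180k array of primer-extended double-stranded 36-bp intergenic genomic probes plus negative controls, read with Alexa488 anti-GST antibody at 488 nm. Binding intensity is the highest Masliner-normalised natural-log median intensity across replicate spots of either probe orientation.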
row,Sequence,gcPBM binding intensity (ln)
1,TATGATTTTTATATATGTACGTATGGTGTTTTACAA [XGTACX_site6100],9.21
2,TCTAATGATATATACACACACATATAGATTTATATA [CACACA_site7044],9.64
3,GATGTGTAAATAAGGATATATAACAATCAACAAAAC [XGTACX_negctrl_site494],9.72
4,ATGCTATATTAAAAACGTACAAACTGTTTAGAAAAA [XGTACX_site8943],9.12
5,TATATACAAAAAATATGTACATATATATATATATAT [XGTACX_site3497],9.21
6,TATATATATTGTTATTGTACACAAATATAGGAAATA [XGTACX_site7110],9.23
7,TTAATACCCAGACACACACACACAAAATAAAATACA [CACACA_site7968],10.1
8,TATATATATATATATACATGCATTTCTCATGTACAT [TGCATGCA_site621],9.14
9,AAAAAGAAAAAACTTACACACATATATACAGACATG [CACACA_site550],9.93
10,TTTTTTATTTTTTACATATTTAGCTCATATTTATAT [GTGCAC_negctrl_site491],9.44
11,TATACATACCCACCCACACACAAAAAAAAAAAAAAA [CACACA_site4632],9.68
12,GGCATACACAGACACACACACACACCCACATATATA [CACACA_site591],10.3
13,ATTATATATAAGAAGAGTACTGAATATGTGCAATAT [XGTACX_site4471],9.55
14,TACTAGCAAATACATACACACACACCCATATACATA [CACACA_site9163],10.1
15,ATTAATAAATAAATGACACACACACCCACAAAAAAA [CACACA_site8839],9.97
16,TTGGCATACAGACACACACACACACGCCCACATATA [CACACA_site6425],10.2
17,AGTGTATTAAATTTTGAACACACAAAATAAAACATA [CACACA_site8483],9.43
18,GCACAAATATATATATATATATATATATATATATAT [GTGCAC_negctrl_site661],9.06
19,AGTAACTAATTAAATGCATGTCGATATATATTATAT [TGCATGCA_site1038],9.35
20,TAAATACAGACATACACACATACACCCACATATATA [CACACA_site547],9.95
21,TGTAATAATCTTCATTTCTTTTTTTTTTTTTTTTGT [CACACA_negctrl_site1388],8.96
22,CCACTGTATGAATGCACACATTCATAGAATTGCTAT [CACACA_site2676],9.24

row,Sequence,gcPBM binding intensity (ln)
1,TTAATCCACAGACACACACACACAAAATAAAATACA [CACACA_site244],10.2
2,ATTCATCTATTTTGTAGTACTAAATATATATCTACT [XGTACX_site8790],9.46
3,ATATAATATATATATAAACACACAAAAAAAATTATA [CACACA_site8434],9.63
4,ATAATAATATAAAAATGTACATATATTTATAATTGT [XGTACX_site3429],9.23
5,CATATATAGATATATACACACATACATACATACATA [CACACA_site7748],9.59
6,ATTCTAATTAGTAAAGTGCAGATAAAATGATGCCCT [GTGCAC_site9578],9.08
7,TGTAGATATTATATATGTACGCATATGAAATATATA [XGTACX_site1586],9.09
8,AAAAAAAAAAAACACACACACACATTCAATATAAAA [CACACA_site40],10
9,AAAAAAATAAGACACACACACAAAAAAATAAAAATA [CACACA_site6357],10.1
10,TATACCTATAAATACACACACATATATAAATAAATA [CACACA_site6730],10
11,CAACAAAAGAAACACACACACACAAACACAAAAAAA [CACACA_site3389],10
12,CTAAAAATTTTAATTGCACACCACGTTGGACTATTT [CACACA_site1489],9.24
13,TACAACCTTTAGACAAGTACAAGAATTATATGTGGC [XGTACX_site4581],9.4
14,AAAAAACACCCATACACACACACACCGATATATATA [CACACA_site5808],10.2
15,TATAAAATGACTATATATAATATTAAAAAAAAAAAA [TGCATGCA_negctrl_site387],9.11
16,AAAAAAAAAAAAAGTACACACATACAGATAAATATA [CACACA_site5067],9.66
17,AAAAAATTCATATATACACACACGCACATATATATA [CACACA_site4226],9.84
18,TAAAAGTTGAAGCACACACACAAAAGAAATACAATA [CACACA_site6649],10.1
19,CAAAGACACAAACACACACACACATACATACATACA [CACACA_site453],10.1
20,GCAACAAAAAATCAGACATGCATTTTAAAATGAATA [TGCATGCA_site846],9.14
21,AAAACACCCAAACACACACACACATATATATATATA [CACACA_site9119],10.1
22,TATATATATAGACACACACACATATAAATAAATAAA [CACACA_site444],10.1

row,Sequence,gcPBM binding intensity (ln)
1,TTATTATAAATGTTTTGTACGTACATCCGAAAATAA [XGTACX_site2175],9.05
2,ACTATTTTCTTCAAAACATGCACCACATAAACATAA [TGCATGCA_site200],9.18
3,ATTGGGTTCATCAGCACACACAACATCATGTAATAA [CACACA_site5093],9.5
4,TATATAAAGATATATACACACAAAAAAAAAAAAAAA [CACACA_site6778],9.32
5,TGATCAATGGATTTAACACACAAAAAAAAAAAAAAA [CACACA_site3845],9.11
6,ATATAATTATATTCCATACACACATATATTTAAAGG [CACACA_site2958],9.42
7,TACAGACATACATACACACATACATATATATATATA [CACACA_site1940],9.67
8,AACTTTGGCAAACACACACACACACCCACACCCACA [CACACA_site588],10.3
9,TCATATATTTATGTATGTACATATATATATAGATTA [XGTACX_site380],9.01
10,TAAACAGACATATAAACACACATACATACATACATA [CACACA_site7215],9.56
11,GTATAATATGAACACACACACACACCCAAAAAAAAA [CACACA_site5152],10.2
12,TATACTTTATATATTTTGTATATATATTTTTTTTAT [TGCATGCA_negctrl_site530],9.34
13,TACACCAAAAAAAAACGTACAAAATCCCACCCAGAC [XGTACX_site4622],10.6
14,TACCAAAAGAAACACACACACAAAATATATAAATAT [CACACA_site1869],10.2
15,AATGTGTATATATATACACACACATATATATATTTT [CACACA_site8596],9.75
16,AACCACATACATATAACACACATATACAATATATAT [CACACA_site8607],9.65
17,ATTATATTAATTTATAGTACAATATTTATATATATG [XGTACX_site4668],9.2
18,TCTTATAAACTCTGCACACATAATATATTAAATGAG [CACACA_site1936],9.31
19,TATTAATACAGACACACACACACACCCAATAAAATA [CACACA_site243],10.1
20,AAAAAAAAAAGACACACACACAAAATAAACAAACAA [CACACA_site7308],10.3
21,ATAAAAATAAAAAGTGTGCACACAAAAATATATATA [GTGCAC_site9931],9.9
22,AAAATACATAGACACACACACACACGGATATAAATA [CACACA_site7643],10.2

row,Sequence,gcPBM binding intensity (ln)
1,TATAAATAAAGCAGTACACACATTTATTTTAGATAC [CACACA_site7566],9.61
2,TGTATAATAAGGAAGAGTACAAGTAAATACACACAT [XGTACX_site2084],9.87
3,TTTTTATTATAAGGTCGTACAATTGTAATTATTGTA [XGTACX_site1413],9.23
4,ATTTTCTTTTCCATAGTGCAATATAATTATCCATCA [GTGCAC_site9547],9.29
5,AGCAAATCAGATAGTAGTACATTTAAATTAGACTTT [XGTACX_site4172],9.19
6,CACCCACTAATAAACACACACATATATATATATATA [CACACA_site389],9.62
7,TTGTTCCACAAAAATTTAGTCAAAAAAAAATAAAAA [TGCATGCA_negctrl_site546],8.79
8,ATTATAAGAAGGGGGGGTACATAAATATAAATGTAT [XGTACX_site5624],10.3
9,TTTTTTATAGTACATTACCAAAAAAAAAAAAAAAAA [GTGCAC_negctrl_site549],8.32
10,TGTGTCAAGTTTAATAAACGCATATAATATATATGA [CACACA_negctrl_site607],8.93
11,AAAATACCCGGACACACACACATATATATATATATT [CACACA_site6137],9.96
12,TTTATCCTTCTTTTGAGTACTCAAAGAGACCTATAA [XGTACX_site8050],8.83
13,AAAAAAATTCTTGGCGCACACACTTTAAAAATTAAA [CACACA_site597],9.24
14,AACATAAAAATTGAAGCACACACACTAATGAAATAC [CACACA_site8287],10.2
15,ATGAATTTATTACATTGTACATTTTTAAAAGGTTAC [XGTACX_site124],9.11
16,AAAATATAATATAATGCACACATAAAACAAAAAAAA [CACACA_site8989],9.74
17,CACCCACACCAACACACACACATATATATATATATA [CACACA_site362],10.1
18,GATGTATTCATACATGCACACGTACATATTTAAATA [CACACA_site9299],9.34
19,CATAAATACATACATACACACATATATATATATATA [CACACA_site2106],9.5
20,TATTTTAATGAAGCATTTAAGGGAAAAAAAAAAAAA [TGCATGCA_negctrl_site606],8.85
21,TTTACTTTCCCAAGTTGTACTGCTTCTAAGCTTTTT [XGTACX_site2708],9.21
22,ATGTATATGTCTATATGTACTTATATTTTATTTTTT [XGTACX_site5902],9.37
